This is a sample that favours compounds with a hit; in the whole collection about 20% have one here.
Pf growth 96h – P. falciparum growth inhibition at 96 hours. hit rate 6.9% among 320,000. Potency, µM (titrated, usually from 28.7 µM), for inactives: top-dose activity change, negative = inhibition, usual class: inhibitors. P. falciparum luciferase reporter growth, 96 h; also: potency is read from the fitted curve at half-maximal effect; % is scaled to controls: 0 for no effect and ±100 for the full control effect
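Cell-based qHTS: luciferase-tagged P. falciparum in erythrocytes (2% hematocrit, 0.05% parasitemia final) incubated with compounds for 96 hours, 37 C, 5% CO2; luciferase detection reagent then added and luminescence measured.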
HCMV antiviral – human cytomegalovirus inhibition. HFF cells, HCMV-luciferase reporter, 72 h; hits give low values. activity change, negative = inhibition, % at 57.5 µM. hit rate 4.5% among 410,000; in the data active = activity change below about -60%; inconclusive = no clear call, values can overlap the other calls; inactive = above about -39%; also: % is scaled to controls: 0 for no effect and ±100 for the full control effect
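After 16 h attachment at 37C, HFF cells received test compound and HCMV-luciferase (1 PFU/cell); reporter luminescence read 72 h later, data normalized against buffer-only and known inhibitor Salinomycin.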
Pf growth 48h – P. falciparum growth inhibition at 48 hours (one generation); P. falciparum luciferase growth in erythrocytes, 48 h; AID 504832; Potency, µM (doses to about 28.7 µM), for the others: top-dose activity change, negative = inhibition, most hits filed as inhibitors; hit rate 5.9% among 310,000; also: potency is read from the fitted curve at half-maximal effect; % is scaled to controls: 0 for no effect and ±100 for the full control effect
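Parasite viability was followed by luminescence of a genomically integrated firefly luciferase. Cultures held 0.1% parasitemia at 2% hematocrit (final), incubated under 5% CO2 at 37 C.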
Shiga inhibitor – blocks Shiga toxin action in Vero cells | Vero cells, Shiga toxin protein synthesis inhibition reporter | inhibition, % at 38.7 µM | hit rate 9.2% among 290,000; in the data active = inhibition mostly above about 28%, no sharp cut-off; inactive = mostly below about 43%; also: 0% is about no effect
CHX counter – affects cycloheximide protein synthesis inhibition readout, counter-screen. cell reporter, cycloheximide protein synthesis inhibition counterscreen. max response, %. hit rate 12% among 300,000. AID 2314; in the data active = max response mostly above about 13%, no sharp cut-off; inactive = mostly below about 14%; also: read at 38.3 µM for the half of the compounds with a filed dose; 0% is about no effect
* = called active by the depositor; i = inactive; u = inconclusive; x = no result shown. Unless noted, calls follow the shape of the dose curve; as a rule, active = well fitted inhibition curve with a large enough effect; inconclusive = small, poorly fitted or top-dose-only effect, or another doubt; inactive = no such curve, though single readings can be large or run the other way.

SMILES	Pf growth 96h	HCMV antiviral	Pf growth 48h	Shiga inhibitor	CHX counter
COC(=O)c1ccc(N2C(=O)C3CC=CC(C)C3C2=O)cc1 (centres undefined)	2%	u	-7%	2	9
C=CCN1N=C(/C=C/c2ccc(OC)cc2)CCC1=O	22%	48	16%	115*	54*
CCCCC1=CC2=CC(=O)C(C)(OC(=O)CC)C(=O)C2=CN1CCCCO (centres undefined)	u	u	42%	-4	-5
O=C(O)c1cccc(Nc2ccc([N+](=O)[O-])cn2)c1	10%	8	-4%	9	-1
COC(=O)CNC(=O)c1cn(CC(C)C)c(=O)c2cc(OC)c(OC)cc12	179%	-1	0%	-4	-3
Cc1cc(C)nc(NS(=O)(=O)c2ccc(NC(=O)COc3ccc(C(C)(C)C)cc3)cc2)n1	x	8	x	x	x
NS(=O)(=O)c1ccc2nc(NC(=O)c3ccc4c(c3)OCCO4)sc2c1	0%	-16	-19%	-11	-2
CCOC(=O)N1CCN(C(=O)c2ccc3nc4ccsc4c(=O)n3c2)CC1	8.3µM*	39	2%	5	-1
CCO[C@H]1OC(C(=O)NCc2nc3ccccc3[nH]2)=C[C@@H](c2ccc(C(F)(F)F)cc2)[C@@H]1CCCO	1.5µM*	-35	u	17	-1
Cc1ccc(S(=O)(=O)N2Cc3ccccc3CC2C(=O)N(C)C)cc1 (centres undefined)	x	23	x	x	x
CN(c1ccccc1)S(=O)(=O)c1ccc(Cl)c(C(=O)Nc2nc3ccccc3[nH]2)c1	6.6µM*	u	u	-3	-1
CC(=O)C1=C(C)Nc2ncnn2C1c1cccc(OCc2ccccc2)c1 (centres undefined)	0%	8	10µM*	-6	-3
O=C(Cn1c(=O)n(Cc2ccc(F)cc2)c(=O)c2ccccc21)NCC1CCCO1 (centres undefined)	2%	2	-7%	-6	-3
Cc1cc(C)c2c(CN3CCN(c4ccccc4)CC3)cc(=O)oc2c1	x	-4	x	x	x
O=C(c1cc2ccccc2cc1O)N1CCN(c2cccc(Cl)c2)CC1	12µM*	-25	u	x	x
CCOc1ccc(N(CC(=O)O)S(=O)(=O)c2cccnc2)cc1	15µM*	6	x	-13	-9
CC(C)(C)S(=O)N1Cc2ccc(CO)cc2[C@@H]1CCO (some centres undefined)	x	-4	x	x	x
Cc1cccc(N2CCN(C(=O)c3cn(C4CCCCC4)c(=O)c4c3c3ccccc3n4C)CC2)c1C	x	-16	x	x	x
Clc1ccc2nnnc(-c3ccccc3)c2c1	u	-102*	u	98*	52*
O=C(/C=C/c1c(F)cccc1Cl)Nc1ccc(S(=O)(=O)Nc2ncccn2)cc1	13µM*	10	-5%	-9	1
CCC(C)NC(=O)C(Cc1ccccc1)NS(=O)(=O)c1ccc2c(c1)oc(=O)n2C (centres undefined)	-26%	-23	6%	-2	0
CC1CCCN(CCCNC(=O)c2cc(Sc3ccc(F)cc3)nc3ccccc23)C1 (centres undefined)	x	-71*	x	x	x
CC1CCCN(c2ccc(N)cc2C(N)=O)C1 (centres undefined)	28%	u	25%	-8	-2
Cc1snc(SCc2ccc(F)cc2)c1C#N	20%	0	x	25	11
C=CCc1ccc(O)c(-c2ccc(O)c(CC=C)c2)c1	8.3µM*	-6	u	27	5
SMILES	Pf growth 96h	HCMV antiviral	Pf growth 48h	Shiga inhibitor	CHX counter
COc1ccc(-c2nc3cc(NC(=O)COc4ccccc4C)ccc3o2)cc1	x	42	x	x	x
Cc1cnc(NC(=O)c2cc3c(C)nn(Cc4ccccc4Cl)c3s2)s1	13µM*	6	7.4µM*	-1	17
O=C(O)c1ccc(S(=O)(=O)c2ccc3c(c2)C(=O)N(c2ccc(O)cc2)C3=O)cc1	13%	u	-3%	-7	-3
O=C(NC1CCCCCC1)c1ccc(OCC2CCCO2)cc1 (centres undefined)	89%	34	51%	59*	24*
CCN(CC)CCC[C@H](C)Nc1ccnc2cc(Cl)ccc12	0.043µM*	x	0.048µM*	x	x
Nc1ccc2nc(SCC(=O)c3ccccc3)sc2c1	u	27	0%	68*	45*
CCOC(=O)c1sc(NC(=O)Nc2ccc(Cl)cc2)nc1C	39%	-4	u	72*	43*
CCOc1ccc(-c2n[nH]c3c2C(c2cccs2)N(c2ccc(Br)cc2)C3=O)cc1 (centres undefined)	x	-99*	x	x	x
COc1ccc(OC)c(/C=C2\N=C(c3ccccc3)OC2=O)c1	-17%	73	u	x	-2
CCC(=O)Nc1cccc(-n2nnnc2SCC(=O)NCc2ccco2)c1	u	-19	18%	29	8
CC(C)(/C=N/O)/[N+]([O-])=C/c1ccco1	64%	20	1%	-7	20
COc1ccc(NC(=S)NCc2ccc3c(c2)OCO3)cc1	1.7µM*	-23	2%	25	15
COc1ccc2cc(CNc3ccccc3)c(=O)n(CC(=O)Nc3ccc(C)cc3C)c2c1	x	-33	x	x	x
O=C(c1ccc(C(F)(F)F)cc1)N1CCC(=O)N([C@H](COCc2ccc(C(F)(F)F)cc2)Cc2ccccc2)CC1	x	-31	x	i	1
Cc1ccc(C)c(N2CCN(CCCNC(=O)c3cnn(-c4ccc(F)cc4)c3C3CCN(C(=O)OC(C)(C)C)CC3)CC2)c1	x	-4	x	x	x
C=CCOc1ccccc1CNc1cccc(F)c1	10µM*	-14	-2%	-9	-1
Cc1ccc(-c2nn(-c3ccccc3)cc2/C=N/O)cc1	u	28	x	17	1
CC(=O)Nc1ccc(C(=O)OCC(=O)NC(=O)NC2CCCCC2)cc1	u	37	x	-13	1
COc1cccc(C(c2ccccc2)N2C3CCC2CN(S(=O)(=O)c2ccc(F)cc2)CC3)c1 (centres undefined)	0%	-18	2.1µM*	x	x
Cc1ccc(C(=O)N(c2ccccn2)C(C)c2ccco2)cc1C (centres undefined)	u	27	x	0	18*
COc1ccc(CNC(=O)C2CCCN(S(=O)(=O)c3c(C)n[nH]c3C)C2)cc1 (centres undefined)	x	-16	0%	-8	-4
CCOc1ccc2oc(C(=O)N3CC(C)OC(C)C3)c(C)c2c1 (centres undefined)	7.4µM*	-10	u	18	24*
Cc1ccc2[nH]c3c(=O)n(CC(=O)N(C)c4cc(Cl)ccc4C)ncc3c2c1	x	-22	x	x	x
C[C@H](CO)N1C[C@H](C)[C@H](CN(C)S(=O)(=O)c2ccc(F)cc2)OCc2cnnn2CCCC1=O	x	-7	x	x	x
